Test results: PubChem BioAssay (NCATS)
Inconclusive results are not listed. A call without a number means that no potency is given here. Calls of active or inactive are those of the source. Calls follow the shape of the dose curve; as a rule, active = well fitted inhibition curve with a large enough effect; inconclusive = small, poorly fitted or top-dose-only effect; inactive = no such curve, though single readings can be large or run the other way.

Each compound was assayed against Tumor susceptibility gene 101 protein (Homo sapiens) (UniProt Q99816) (assay: qHTS Assay for Iinhibitors of HIV-1 Budding by Blocking the Interaction of PTAP/TSG101: Hit Validation (AID 651600; also: nearly all actives have a fitted effect of over 70% in size)). Conditions: PTAP peptide/TSG101 UEV interaction, biochemical assay; series mostly up to 57.5 µM.
Sequence of Tumor susceptibility gene 101 protein (Homo sapiens) (Q99816 whole entry, looked up, the tested form may be a part): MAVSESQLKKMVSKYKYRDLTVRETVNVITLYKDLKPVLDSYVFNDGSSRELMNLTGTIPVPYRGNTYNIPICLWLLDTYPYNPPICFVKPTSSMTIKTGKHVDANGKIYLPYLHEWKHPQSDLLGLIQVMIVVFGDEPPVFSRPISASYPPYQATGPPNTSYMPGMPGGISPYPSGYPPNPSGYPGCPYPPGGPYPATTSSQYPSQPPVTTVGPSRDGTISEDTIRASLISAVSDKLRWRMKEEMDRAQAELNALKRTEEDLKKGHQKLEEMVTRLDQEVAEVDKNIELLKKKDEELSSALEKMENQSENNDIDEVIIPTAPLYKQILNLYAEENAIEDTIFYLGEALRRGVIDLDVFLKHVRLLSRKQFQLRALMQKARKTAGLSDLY
Summary of the method: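 FITC-PTAP peptide (50 nM final) binding to Tsg101 binding domain (10 uM final) was measured by polarization after 20 min at r.t. with compounds, in 10 mM HEPES pH 7.5 buffer with 0.15 M NaCl and 0.01% Tween 20.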
Potency is read from the fitted curve at half-maximal effect.

SMILES | Potency
Oc1oc(-c2ccccc2)nc1C=Nc1cccc2ccccc12 | inactive
COc1ccc(CCn2c(NN=C(C)C)nc3c2c(=O)[nH]c(=O)n3C)cc1 | inactive
CC(C)(C)OC(=O)NC(Cc1ccccc1)C(=O)N1CCC(C(=O)NCC(=O)Nc2ccc(F)cc2)CC1 (stereo not given) | inactive
Cc1oc2cc(O)ccc2c(=O)c1-c1nncn1-c1ccccc1 | 20.6 µM (active)
O=c1oc2c(CN3CCCCC3)c(O)ccc2cc1-c1nc2ccccc2[nH]1 | 18.3 µM (active)
CCCCCCn1c(=O)[nH]c2nc3cc(N)ccc3nc2c1=O | 14.6 µM (active)
CN(C)c1ccc(N=Cc2nc(-c3ccccc3)oc2O)cc1 | 18.3 µM (active)
CC1=CC(=C(C#N)c2nc3ccccc3s2)C=C(C)N1CC1CCCO1 (stereo not given) | 16.3 µM (active)
N#CC(C(=O)NC1CC1)c1nc2ccccc2nc1N1CCCC1 (stereo not given) | inactive
CC1C2C(c3ccccc3)N(C)C(=O)N(C)C2N(C)C(=O)N1C (stereo not given) | inactive
Cc1cc(Nc2cccc(Cl)c2C)n2ncnc2n1 | inactive
COc1ccc(-c2cc(C(=O)N3CC(C)CC(C)C3)c3ccccc3n2)cc1OC (stereo not given) | inactive
O=S(=O)(Nc1cccc(-c2ccc(N3CCCCCC3)nn2)c1)c1cccc(F)c1 | inactive
CNc1c2cccc(C)c2nc2c(C(=O)NCCN(C)C)cccc12 | 16.3 µM (active)
Nc1cnccc1C(=O)O | 20.6 µM (active)
Cc1c(N=C2N=C(NC(=O)c3ccc(F)cc3)c3ccccc32)c(=O)n(-c2ccccc2)n1C | inactive
Cc1ccc(C2C=C(c3ccccc3)Nc3nc(NS(=O)(=O)c4ccccc4)nn32)cc1 (stereo not given) | inactive
CCCCNc1c2c3c(cccc3n(C)c1=O)C(=O)c1ccccc1-2 | 5.8 µM (active)
O=c1[nH]nc(-c2ccc(F)cc2)cc1Cc1ccc(F)cc1 | inactive
CCN(c1ccc(N=Cc2c(O)n(Cc3ccc(OC)cc3)c(=O)c3ccccc23)cc1)C(C)C | 25.9 µM (active)

SMILES | Potency
CCOc1ccc(N(CC(=O)NCc2ccc(F)cc2)S(=O)(=O)c2c(C)noc2C)cc1 | inactive
COc1ccc(C2C(C(=O)c3cccs3)=C(O)C(=O)N2c2nncs2)cc1 (stereo not given) | 20.6 µM (active)
Cc1c(C(=O)NCc2ccccc2)sc2nc3n(c(=O)c12)CCCCC3 | inactive
CCCN1CCCc2cc(CN)ccc21 | inactive
CC(C)(C)c1ccc(C2C3=C(CCCC3=O)NC3=C2C(=O)c2ccccc23)cc1 (stereo not given) | inactive
CCC(=O)Oc1ccc2c(c1)O/C(=C\c1ccco1)C2=O | 16.3 µM (active)
Cn1cc(/C=C2\SC(=S)N(NC(=O)c3ccccc3)C2=O)c2ccccc21 | inactive
COc1ccc(OC)c(NC(=O)CCN2CC(C)CC(C)C2)c1 (stereo not given) | inactive
CN1CC=C2C(C#N)=C(N)C(C#N)(C#N)[C@H](c3ccoc3)[C@H]2C1 | inactive
O=c1[nH]c(=O)n(-c2cc(Br)c(O)c(Br)c2)cc1Br | inactive
COc1ccc(C(=O)c2sc3nc(C)cc(-c4cccs4)c3c2N)cc1OC | inactive
CCN(CC)c1ccc2c(-c3ccc(S(=O)(=O)O)cc3S(=O)(=O)[O-])c3ccc(=[N+](CC)CC)cc-3oc2c1 | 11.6 µM (active)
Cc1ccc(-c2nc(C=Nc3ccc(O)cc3)c(O)o2)cc1 | inactive
Brc1ccc(C2=CC(c3ccco3)n3ncnc3N2)cc1 (stereo not given) | inactive
CC(OC(=O)c1c2c(nc3ccccc13)/C(=C\c1ccc3c(c1)OCO3)CCC2)C(=O)Nc1ccc(S(N)(=O)=O)cc1 (stereo not given) | 4.11 µM (active)
CCC1CCCCN1C(=O)c1cc2cc(Br)ccc2oc1=O (stereo not given) | inactive
O=c1oc2c3c4c(cc2c2c1CCC2)OCCN4CCC3 | inactive
Cc1cccc(NC(=S)NCCC(c2ccccc2)c2ccccc2)c1 | inactive
COc1ccc2oc3ccccc3c(=O)c2c1 | inactive
COc1cc(/C=c2\sc3nc(=O)c(-c4ccccc4)nn3c2=O)ccc1OCCC(C)C | inactive
